The record followed here is PubChem BioAssay (NCATS).

Assay [1] can be described thus: qHTS Screen of the MIPE 4.0 Collection Against Ewings Sarcoma (TC32) (AID 1259256). Note: nearly all actives have a fitted effect of over 45% in size. Note: potency is the fitted concentration of half-maximal effect. In short, it runs like this: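 Compound titrations go onto adherent log-phase cells 4 h after seeding, incubate 48 h at 37C, then CellTiter-Glo luminescence reports viability relative to DMSO and cell-free controls.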
(qHTS replaces the single test concentration by a dilution series.)

The nature of assay [2]: qHTS assay to identify small molecule inhibitors of chordoma cells - UCH-1 (AID 1259355). For activity, negative = inhibition: % is set by controls: 0 for no effect and ±100 for the full control effect. Note: nearly all actives have a fitted effect of over 55% in size. Note: potency is the fitted concentration of half-maximal effect; series mostly up to about 46 µM. In short, it runs like this:
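Luminescent ATP read-out (CellTiter-Glo, 30min at room temperature) measured viability of UCH-1 cells exposed for 48hr to test drugs at 15 concentrations, co-dosed with a five-agent combination of auranofin, camptothecin, doxorubicin, rubitecan and topotecan.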

Assay [3] in a line: qHTS assay to identify small molecule inhibitors of chordoma cells - UCH-2 (AID 1259356). Note: potency is the fitted concentration of half-maximal effect.
A short description of assay [4]: P-glycoprotein substrates identified in KB-3-1 adenocarcinoma cell line, qHTS therapeutic library screen (AID 1346986). Note: nearly all actives have a fitted effect of over 60% in size. In short, it runs like this: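 Resistance attributable to P-gp was assessed by comparing AC50 in KB-8-5-11 with parental KB-3-1 and by tariquidar reversal. Cells were exposed 72 h and viability read by CellTiter-Glo.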
The nature of assay [5]: Identifying Small Molecule Inhibitors of Pancreatic Cancer Stem Cells (SN12C, Adherent) (AID 1259358).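 Note: cell survival measured after 48 h of compound exposure.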 In outline:
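Viability is scored by CellTiter-Glo luminescence 48 h after dosing, expressed as percent activity against vehicle and no-cell references. Spheroid formats rely on cells cultured 14 days in stem cell media beforehand.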

Assay [6] can be described thus: Identifying Small Molecule Inhibitors of Pancreatic Cancer Stem Cells (SN12C, Spheroid) (AID 1259360).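 Note: 100% = DMSO-treated cells and 0% = wells without cells.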 The following applies: Potency: SN12C spheroid viability. In outline: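 Pre-formed 14-day tumor spheroids or adherent cells dosed and incubated 48 h, 37C, 5% CO2. Viability assessed by CellTiter-Glo.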

Records with an inconclusive call do not appear. Unmarked numbers belong to inactive results. The source made the active and inactive calls. Calls come from the whole dose curve; as a rule, active = well fitted curve in the direction sought with a large enough effect; inconclusive = small, poorly fitted or top-dose-only effect, or another doubt; inactive = no such curve, though single readings can be large; an effect the other way counts as inactive or inconclusive.

Turning to `O=C(c1ccccc1)c1ccc2n1CCC2C(=O)O` (configuration not stated), the Potency in assay [1] is 3.72 µM (active). For the same molecule, the Potency entry in assay [2] and in assay [3] was “inactive” throughout.

As to `COc1ccc(C2(C#N)CCC(C(=O)O)CC2)cc1OC1CCCC1` (configuration not stated), the Potency result in assay [1], in assay [2] and in assay [3] was “inactive” in each case.

Take `NCCCCNCCCN`: the Potency result in assay [1] was “inactive”.

Turning to `O=C(O)c1cc(=O)c2c(OCC(O)COc3cccc4oc(C(=O)O)cc(=O)c34)cccc2o1`, the Potency result in assay [1], in assay [2] and in assay [3] was “inactive” each time.

As to `CN1C(C(=O)Nc2ccccn2)=C(O)c2sccc2S1(=O)=O`, the Potency result in assay [1], in assay [2] and in assay [3] was “inactive” each time.

Turning to `COc1cc2nc(N3CCN(C(=O)C4CCCO4)CC3)nc(N)c2cc1OC` (configuration not stated), the Potency result in assay [1] and in assay [3] was “inactive” each time. Besides, the activity, negative = inhibition in assay [2] is -3.3% [at 1.88 µM].

Turning to `COC(=O)C1=C(C)NC(C)=C(C(=O)OCCCN2CCC(c3ccccc3)(c3ccccc3)CC2)C1c1cccc([N+](=O)[O-])c1` (configuration not stated), the Potency in assay [1] is 29.6 µM (active); in assay [2], 31.6 µM (active).

On to `CNC[C@@H](O)[C@@H](O)[C@H](O)[C@H](O)CO`, for which the Potency result in assay [1], in assay [2] and in assay [3] was “inactive” each time.

Regarding `COc1cc2c(cc1OC)C1CC(=O)C(CC(C)C)CN1CC2` (configuration not stated), the Potency result in assay [1] is “inactive”.

As for `CN(C)c1ccc2nc3ccc(=[N+](C)C)cc-3sc2c1`, the Potency is 9.35 µM (active) in assay [1], 7.94 µM (active) in assay [2] and 14.6 µM (active) in assay [3].

Turning to `CC(C)[N+]1(C)[C@@H]2CC[C@H]1CC(OC(=O)C(CO)c1ccccc1)C2` (some centres not stated), the Potency entry in assay [1], in assay [2] and in assay [3] was “inactive” each time.

In the case of `O=c1oc2cc(O)ccc2s1`, the Potency in assay [1] was 20.9 µM (active). Moreover, the Potency result in assay [2] and in assay [3] was “inactive” throughout.

`Cc1cc(=O)c2c(O)c3c(O)cc(=O)c4c3c3c(cc(O)c1c23)C(C)(C)C=4O`: the Potency entry in assay [1] is “inactive”. In addition, the Potency in assay [2] was 6.31 µM (active); in assay [3], 6.51 µM (active).

Turning to `C[C@@H](c1ncncc1F)[C@](O)(Cn1cncn1)c1ccc(F)cc1F`, in assay [1], the Potency result was “inactive”.

For `NC(=O)Cc1cccc(C(=O)c2ccccc2)c1N`, the Potency in assay [1] is 4.69 µM (active).

`COc1cc(OC)c(C(=O)CCCN2CCCC2)c(OC)c1`: the Potency entry in assay [1], in assay [2] and in assay [3] was “inactive” in each case.

Regarding `COC1=C(OC)C(=O)C(CCCCCCCCCCO)=C(C)C1=O`, in assay [1], the Potency was 26.4 µM (active). For the same molecule, the Potency entry in assay [2] and in assay [3] was “inactive” in each case.

For `Nc1nc(N)c(N=O)c(OCC2CCCCC2)n1`, in assay [1], the Potency is 9.35 µM (active).

In the case of `COC(=O)N[C@H](C(=O)N[C@@H](Cc1ccccc1)[C@@H](O)CN(Cc1ccc(-c2ccccn2)cc1)NC(=O)[C@@H](NC(=O)OC)C(C)(C)C)C(C)(C)C`, in assay [1], the Potency entry is “inactive”.

For the molecule `Cc1cccc(CN2CCN(C(c3ccccc3)c3ccc(Cl)cc3)CC2)c1` (configuration not stated), the Potency in assay [1] was 13.2 µM (active). For the same molecule, the Potency entry in assay [2] and in assay [3] was “inactive” throughout.

Take `Cc1c(OCC(F)(F)F)ccnc1CS(=O)c1nc2ccccc2[nH]1` (configuration not stated): the Potency result in assay [1], in assay [2] and in assay [3] was “inactive” in each case.

Take `CCCCCCCCCCCCCCCCCCCCCCO`: the Potency entry in assay [1], in assay [2] and in assay [3] was “inactive” in each case.

With `CCOC(=O)C1=C[C@@H](OC(CC)CC)[C@H](NC(C)=O)[C@@H](N)C1`, the Potency entry in assay [1], in assay [2] and in assay [3] was “inactive” in each case.

For the molecule `CC(=O)O[C@H]1C(=O)[C@@]2(C)C([C@H](OC(=O)c3ccccc3)[C@]3(O)C[C@H](OC(=O)[C@H](O)[C@@H](NC(=O)c4ccccc4)c4ccccc4)C(C)=C1C3(C)C)[C@]1(OC(C)=O)CO[C@@H]1C[C@@H]2O` (some centres not stated), in assay [1], the Potency result was “inactive”.

Regarding `C[Se]CCC(N)C(=O)O` (configuration not stated), the Potency result in assay [1], in assay [2] and in assay [3] was “inactive” each time.

On to `N=C(N)c1ccc2cc(OC(=O)c3ccc(N=C(N)N)cc3)ccc2c1`, for which the Potency entry in assay [1], in assay [2] and in assay [3] was “inactive” throughout.

`O=c1c(O)c(-c2ccc(O)cc2O)oc2cc(O)cc(O)c12`: the Potency entry in assay [1] was “inactive”.

For the molecule `O=C(OC1C[C@H]2CC[C@@H](C1)[N+]21CCCC1)C(O)(c1ccccc1)c1ccccc1` (some centres not stated), the Potency entry in assay [1], in assay [2] and in assay [3] was “inactive” each time.

For the molecule `CCCS(=O)c1ccc2nc(NC(=O)OC)[nH]c2c1` (configuration not stated), the Potency in assay [1] is 23.5 µM (active).

On to `Cc1cc(O)c2c(c1)C(=O)c1cc(O)cc(O)c1C2=O`, for which, in assay [1], the Potency result is “inactive”.

Regarding `Clc1ccc2c(N3CCN(CCCN4CCN(c5ccnc6cc(Cl)ccc56)CC4)CC3)ccnc2c1`, the Potency result in assay [1] is “inactive”.

With `CC(C)Oc1ccc2c(=O)c(-c3ccccc3)coc2c1`, the Potency result in assay [1], in assay [2] and in assay [3] was “inactive” throughout.

Consider `O=c1c(O)c(-c2cc(O)c(O)c(O)c2)oc2cc(O)cc(O)c12`, for which, in assay [1], the Potency entry was “inactive”.

In the case of `Cc1nc(-c2ccc(OCC(C)C)c(C#N)c2)sc1C(=O)O`, the Potency entry in assay [1] is “inactive”.

On to `OC(CN1CCN(c2cccc(Cl)c2)CC1)C(c1ccccc1)c1ccccc1` (configuration not stated), for which the Potency in assay [1] is 16.6 µM (active).

On to `CCC1=C(C)CN(C(=O)NCCc2ccc(S(=O)(=O)NC(=O)NC3CCC(C)CC3)cc2)C1=O` (configuration not stated), for which the Potency result in assay [1] and in assay [3] was “inactive” in each case.

`O=C1c2ccccc2-c2n[nH]c3cccc1c23`: in assay [1], the Potency is 18.7 µM (active). The Potency entry in assay [2] and in assay [3] was “inactive” each time.

With `CC1(C)NC(=O)N(c2ccc([N+](=O)[O-])c(C(F)(F)F)c2)C1=O`, the Potency result in assay [1], in assay [2] and in assay [3] was “inactive” in each case.

Consider `C[C@H](Cn1cnc2c(N)ncnc21)OCP(=O)(O)O`, for which the Potency result in assay [1], in assay [2], in assay [3] and in assay [4] was “inactive” throughout.

As to `NS(=O)(=O)c1cc(C(=O)O)c(NCc2ccco2)cc1Cl`, the Potency result in assay [1], in assay [2] and in assay [3] was “inactive” throughout.

For the molecule `Oc1ccc2ccccc2c1SSc1c(O)ccc2ccccc12`, the Potency in assay [1] was 23.5 µM (active). Also, the Potency entry in assay [4] was “inactive”.

Turning to `COc1cc2c(N3CCN(C(=O)Nc4ccc(OC(C)C)cc4)CC3)ncnc2cc1OCCCN1CCCCC1`, the Potency in assay [1] is 18.7 µM (active). Besides, the Potency result in assay [5] and in assay [6] was “inactive” each time.

For `Nc1cc(C(Cl)=C(Cl)Cl)c(S(N)(=O)=O)cc1S(N)(=O)=O`, the Potency result in assay [1], in assay [2] and in assay [3] was “inactive” in each case.

Turning to `O=C(CS(=O)Cc1ccco1)NCC=CCOc1cc(CN2CCCCC2)ccn1` (configuration not stated), the Potency result in assay [1], in assay [2] and in assay [3] was “inactive” throughout.
